Bioassay records deposited in PubChem BioAssay by National Center for Advancing Translational Sciences (NCATS).
LmPK inhibitor = qHTS Assay for Inhibitors of Leishmania Mexicana Pyruvate Kinase (LmPK); Potency, µM (doses to about 57.5 µM), for the others: at the top dose activity change, negative = inhibition, most hits filed as inhibitors; purified LmPK, Kinase-Glo ATP luminescence, 1 h; 0.37% of 290,000 active; Q27686; AID 1721, 2009
Target sequence (Q27686 whole entry, looked up): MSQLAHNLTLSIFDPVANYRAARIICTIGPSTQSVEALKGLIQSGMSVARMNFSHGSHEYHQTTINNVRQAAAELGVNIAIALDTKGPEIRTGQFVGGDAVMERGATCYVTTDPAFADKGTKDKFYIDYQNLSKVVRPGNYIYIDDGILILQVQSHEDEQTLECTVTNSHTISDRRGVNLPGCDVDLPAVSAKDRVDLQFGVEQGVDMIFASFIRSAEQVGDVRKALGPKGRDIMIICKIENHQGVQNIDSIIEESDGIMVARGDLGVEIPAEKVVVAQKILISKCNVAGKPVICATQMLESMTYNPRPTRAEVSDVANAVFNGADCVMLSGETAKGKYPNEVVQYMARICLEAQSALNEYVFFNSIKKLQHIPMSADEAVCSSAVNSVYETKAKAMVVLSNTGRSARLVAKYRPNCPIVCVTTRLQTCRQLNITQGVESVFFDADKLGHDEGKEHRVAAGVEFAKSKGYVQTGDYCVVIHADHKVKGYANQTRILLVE
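Purified LmPK (0.1 nM) converted ADP (0.1 mM) to ATP with PEP (0.5 mM) in imidazole buffer pH 7.2 with KCl and MgCl2, 1 h at room temperature. ATP was read by Kinase-Glo luminescence; data normalized to uninhibited and no-enzyme controls.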
Sm TGR inh = qHTS Assay for the Inhibitors of Schistosoma Mansoni Peroxiredoxins. Schistosoma mansoni thioredoxin glutathione reductase (TGR), Q962Y6. purified TGR, DTNB reduction, TNB absorbance 405 nm. Potency, µM (titrated, usually from 114 µM), without a hit: at the top dose activity change, negative = inhibition, usual class: inhibitors. 3% of 360,000 active. AID 485364, 2010; further: nearly all actives have a fitted effect of over 60% in size
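First, TGR (20 nM dispensed) and NADPH were mixed with compound. Second, a 15 min room-temperature incubation followed. Third, further NADPH and then DTNB were added to start the reaction. Finally, TNB absorbance was monitored kinetically.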
RE007 growth inh = qHTS Assay for Inhibitors of the HIV-1 protein Vpr; S. pombe RE007 Vpr strain, BacTiter-Glo ATP luminescence, 24 h; Potency, µM (top dose mostly 92.2 µM), without a hit: top-dose activity change, negative = less growth, usual class: inhibitors; 0.21% of 360,000 active; AID 651644, 2012; active means well fitted falling curve with a large enough effect; inconclusive means small, poorly fitted or top-dose-only effect; inactive means no such curve, though single readings can be large or run the other way; further: nearly all actives have a fitted effect of over 50% in size
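Fission yeast strain RE007, carrying one chromosomally integrated HIV-1 vpr copy, was seeded at OD 0.01 in PMG+AL medium with 23 nL pinned compound. After 24 h at 30 °C and 99% humidity, viability was read by BacTiter-Glo luminescence.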
AMA1-RON2 inh = qHTS for Inhibitors of AMA1-RON; Towards Development of Antimalarial Drug Lead: Primary Screen; Plasmodium falciparum AMA1 (3D7) - RON2 peptide interaction; AlphaScreen AMA1-biotinylated RON2 peptide binding; Potency, µM (doses to about 58.2 µM), for the others: at the top dose activity change, negative = inhibition, most hits filed as inhibitors; 0.2% of 360,000 active; AID 720542, 2013;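 further: 0% = vehicle wells and -100% = peptide control; nearly all actives have a fitted effect of over 45% in size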
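AMA1 (3D7) with his tag at 25 nM final met compounds first, then biotinylated RON2 peptide at 25 nM; detection used donor plus acceptor beads, 10 µg/mL apiece, read by AlphaScreen after 30 min at room temperature.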
TbPYK inhibitor = qHTS of Trypanosoma Brucei Inhibitors | pyruvate kinase (Trypanosoma brucei), Q57TT1 | TbPYK enzyme, Kinase-Glo Plus ATP luminescence, 45 min | Potency, µM (titrated, usually from 76.8 µM), without a hit: at the highest dose activity, negative = inhibition, hits mostly inhibitors | 0.12% of 410,000 active; further: nearly all actives have a fitted effect of over 50% in size
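TbPYK + substrate in 50 mM TEA pH 7.2, 100 mM KCl, 10 mM MgCl2, 0.05% BSA, 0.01% Tween-20; cpd pinned; ADP 130 uM final; 45 min RT; Kinase-Glo Plus 10 min; luminescence endpoint.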
Starred values were filed as active, the others as inactive; ? = inconclusive; nt = no result given; [ ] = remark or other dose. Only some compounds are listed: those with a hit (about 3.2% of all), similar ones and a draw of the others. Unless noted, the call rests on the fitted dose curve; in most records, active means well fitted curve in the direction sought with a large enough effect; inconclusive means small, poorly fitted or top-dose-only effect, or another doubt; inactive means no such curve, though single readings can be large; an effect the other way counts as inactive or inconclusive. Unless noted, on the % scale 0 is the no-effect control and ±100 the full control effect; potency means the concentration at half of the fitted maximal effect.

SMILES	LmPK inhibitor	Sm TGR inh	RE007 growth inh	AMA1-RON2 inh	TbPYK inhibitor
COc1ccccc1N1CCN(c2ccc(=O)n(CC(=O)NCc3ccc(F)cc3)n2)CC1	nt	-9%	nt	nt	3%
COc1ccc(-c2cc(-c3ccco3)[nH]c(=O)c2C#N)cc1	12%	3.2µM*	0%	-1%	3%
O=C(CCC1CCCN(C(=O)c2ccc3c(c2)OCCO3)C1)NCc1ccccc1F (stereo not drawn)	1%	13%	5%	16%	-3%
O=[N+]([O-])c1ccccc1S(=O)(=O)NCc1ccco1	5%	6%	0%	-3%	-5%
COc1ccc(C(=O)NCC(c2ccco2)S(=O)(=O)c2cccs2)cc1OC (stereo not drawn)	nt	1.3µM*	nt	nt	-3%
COCC(=O)N1c2nc(C(C)C)nn2C2(CCCCC2)[C@@H]2CCCC[C@@H]21	nt	0%	nt	nt	4%
C=CCN1C(=O)/C(=N/n2cnnc2)c2ccccc21	4%	-3%	-5%	0%	-11%
COc1ccc(-c2cc(C(F)(F)F)c(C#N)c(=O)[nH]2)cc1	5%	-34%	10%	-2%	-4%
COCC(=O)N1C[C@H]2CON(C)[C@H]2C[C@H]1c1ccc(N2CCCCC2)cc1	nt	nt	-4%	3%	2%
CN(C)c1cccc2c1C(=O)c1ccccc1C2=O	-15%	-9%	?	11µM*	-22%
CCOc1ccc(C(=O)Nc2cccc(C)n2)cc1	16µM*	26%	?	-5%	-14%
Cc1ccc(/C([O-])=C(/C(=S)NCc2ccco2)[n+]2ccccc2)cc1	5%	?	nt	nt	nt
Cc1ccc(S(=O)(=O)c2nc(-c3ccccc3)oc2N2CCCCCC2)cc1	nt	-21%	nt	nt	2%
O=C1C=CC(=O)N1c1ccc(-c2nc3ccccc3o2)cc1	nt	nt	6.3µM*	-4%	11µM*
Cc1ccc(Nc2nc3nonc3nc2Nc2cccc(C(F)(F)F)c2)cc1Cl	nt	2%	nt	nt	1%
Fc1ccc(CNc2nc(-c3ccco3)cc(C(F)(F)F)n2)cc1	1%	25µM*	5%	39%	12%
COc1ccc(CNC(=O)c2[nH]c(C(F)(F)F)nc2-c2ccccc2)cc1OC	nt	nt	4%	-1%	2%
COc1ccc(NC(=O)c2oc3c(c2C)-c2nn(Cc4ccccc4Cl)cc2CC3)cc1OC	nt	-3%	nt	nt	0%
Cc1cc(O)c(C(c2cccc(F)c2)N2CCC(C)CC2)c(=O)n1Cc1ccco1 (stereo not drawn)	nt	25µM*	nt	nt	3%
COc1ccccc1NC(=O)NCC1CC1(Cl)Cl (stereo not drawn)	4%	6%	-5%	19%	0%
O=C1NC(=S)N(Cc2ccco2)C(=O)/C1=C\c1cccs1	17%[11.5 µM]	3.5µM*	nt	nt	nt
Cc1nc([N+](=O)[O-])c(Br)n1CC(=O)c1ccc2ccccc2c1	8%	14µM*	22%	-3%	5%
O=C1NC(=Nc2ccc(O)cc2)S/C1=C/c1ccco1	5%	25µM*	-9%	2%	-15%
CCc1ccccc1NC(=O)C1C2C=CC(O2)C1C(=O)O (stereo not drawn)	0%	18µM*	-10%	-9%	-2%
CC(C)(C)C(=O)Nc1ccc2nc(SCC(=O)N3CCc4ccccc43)sc2c1	nt	-1%	nt	nt	-7%
CC(NC(=S)Nc1ccc([N+](=O)[O-])cc1)c1ccncc1 (stereo not drawn)	3%	45µM*	-11%	-6%	-3%
CN1C[C@H](CO)C=C2c3cccc4[nH]cc(c34)C[C@H]21	4%	11µM*	-10%	25%	-4%
